The sample as a whole holds a higher share of hits than the screen did.
GBA activity up: enhancers of human beta-glucosidase activity in Gaucher fibroblasts. P04062. activation, % at 10 µM. AID 784. L444P Gaucher fibroblasts, 4-MU-glucoside fluorescence, 3 days. actives 0.44% (n = 30,000); in the data active = activation above about 65%
Target sequence (P04062 whole entry L483P): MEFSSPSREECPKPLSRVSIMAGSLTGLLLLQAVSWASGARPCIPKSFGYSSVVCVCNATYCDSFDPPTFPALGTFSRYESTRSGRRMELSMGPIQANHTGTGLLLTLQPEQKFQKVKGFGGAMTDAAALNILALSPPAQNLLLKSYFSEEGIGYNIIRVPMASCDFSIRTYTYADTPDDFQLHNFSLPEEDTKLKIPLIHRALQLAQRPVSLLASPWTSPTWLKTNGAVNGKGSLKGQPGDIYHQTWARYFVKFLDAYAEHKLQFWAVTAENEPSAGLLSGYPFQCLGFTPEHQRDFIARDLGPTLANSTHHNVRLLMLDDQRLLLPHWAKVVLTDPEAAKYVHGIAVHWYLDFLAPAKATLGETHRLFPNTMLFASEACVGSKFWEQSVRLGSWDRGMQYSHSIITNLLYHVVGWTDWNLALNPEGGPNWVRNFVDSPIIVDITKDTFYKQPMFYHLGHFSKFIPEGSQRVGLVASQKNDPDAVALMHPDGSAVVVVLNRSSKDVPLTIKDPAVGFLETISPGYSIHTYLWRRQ
A number is an active result.

`Cc1cc(C)nc(-n2nc(C)cc2NC(=O)c2cc(=O)c3ccccc3o2)n1` gave GBA activity up inactive.
`CCN1CCC(C(=O)NC2CCCC2)(N(Cc2cccs2)C(=O)Cn2nnc3ccccc32)CC1` gave GBA activity up inactive.
For Cc1cccc(NC(=O)CSc2ncnc3c2oc2ccccc23)c1 the results were GBA activity up inactive.
`CCOc1ccccc1-n1c(SCC(=O)N2CCOCC2)nnc1-c1ccccn1` gave GBA activity up inactive.
Screening COc1ccc2nc(C)c(C(=O)OCCN(C)C)cc2c1 returned GBA activity up inactive.
For CC(C)n1nnnc1SCC(=O)Nc1ccccc1N1CCOCC1 the results were GBA activity up inactive.
COCCCn1c(SCC(=O)OC2CCCCC2)nnc1-c1ccco1 was read as GBA activity up 65.7.
For COc1cccc(-c2noc(C3CCCN(S(=O)(=O)c4cccc(Cl)c4C)C3)n2)c1 (centres undefined) the results were GBA activity up inactive.
`CCOc1ccccc1-n1c(SCC(N)=O)nnc1-c1ccc(O)cc1` gave GBA activity up 116.
O=C1CCC(=O)N1CCCCCc1nc(-c2ccccc2)no1 was read as GBA activity up inactive.
For COc1ccc2[nH]c(C)c(CN3CCCC(C)C3)c(=O)c2c1 (centres undefined) the results were GBA activity up inactive.
Cc1cc(NC(=O)CSc2nc(-c3ccccc3)c(C#N)c(=O)[nH]2)no1 was read as GBA activity up inactive.
`Cc1nc(SCC(=O)N2CCN(c3ccccc3)CC2)c2c(=O)n(C)c(=O)n(C)c2n1` gave GBA activity up inactive.
`Cn1c(Sc2nc3ccccc3n2C)nc2ccccc21` gave GBA activity up inactive.
For N#CC(C(=O)NC1CCCCC1)c1nc2ccccc2nc1N1CCCCC1 (centres undefined) the results were GBA activity up inactive.
Screening Cc1ccc(-c2c3c(=O)n(C)c(=O)n(C)c3c3c(C)cc(C)nn23)cc1 returned GBA activity up inactive.
For CC12CC(NC(=O)N1c1cccc(C(=O)N3CCN(c4ccccn4)CC3)c1)c1ccccc1O2 (centres undefined) the results were GBA activity up inactive.
`CC(C)C(NS(=O)(=O)c1cccc2nsnc12)C(=O)N1CCc2ccccc2C1` (centres undefined) gave GBA activity up inactive.
Screening Cc1cccn2c(=O)c3cc(C(=O)N4CCN(c5ccccc5)CC4)n(C)c3nc12 returned GBA activity up inactive.
Screening CCOC(=O)CN1C(=O)CSc2ccccc21 returned GBA activity up 73.
Screening CCOC(=O)c1oc2c(C)c(O)ccc2c(=O)c1-c1nncn1-c1ccccc1 returned GBA activity up 84.0.
O=C(Oc1ccccc1)c1cc2ccccc2o1 was read as GBA activity up inactive.
`Cc1ccc(OCC(=O)Nc2cccc(-c3nnc(-c4ccccc4)o3)c2)cc1` gave GBA activity up inactive.
Screening CCOC(=O)c1nnc(-c2ccccc2)o1 returned GBA activity up inactive.
CCCCN(C)C(=O)CCCCn1c(=O)[nH]c2cc(OCC)c(OCC)cc2c1=O was read as GBA activity up 68.
c1ccc(Cn2nnnc2C(c2cccnc2)N2CCN(c3ccccc3)CC2)cc1 (centres undefined) was read as GBA activity up inactive.
For CC(C)CCn1nnnc1C(c1ccccc1F)N1CCC(C(N)=O)CC1 (centres undefined) the results were GBA activity up inactive.
CCOc1ccc(NS(=O)(=O)c2cc(Cl)ccc2OC)cc1 was read as GBA activity up inactive.
Screening COC(=O)Nc1nc2c(C)cccc2s1 returned GBA activity up inactive.
O=C(Nc1ccc(Cl)cc1)N(Cc1cccnc1)Cc1ccco1 was read as GBA activity up inactive.
`CCOC(=O)c1c(C)n(C)c2ccc(OC(C)C(=O)OC)cc12` (centres undefined) gave GBA activity up 72.
Screening COc1ccc(CNC(=O)CN(CC2CCCO2)C(=O)CNS(=O)(=O)c2ccc(C)cc2)cc1 (centres undefined) returned GBA activity up 76.
`COc1ccc(-c2nc(C#N)c(N3CCCCCC3)o2)cc1OC` gave GBA activity up inactive.
`CCCC(C(=O)NC1CCCC1)N(C(=O)Cn1nnc(-c2ccc(C)o2)n1)c1ccccc1OC` (centres undefined) gave GBA activity up inactive.
Screening O=C(O)CN1C(=O)CSc2ccccc21 returned GBA activity up inactive.
Screening Cc1ccc(OCCCC(=O)Nc2ccc(S(=O)(=O)Nc3cc(C)on3)cc2)cc1 returned GBA activity up inactive.
Screening O=C(Nc1cccnc1)c1cc(-c2ccc3c(c2)OCO3)on1 returned GBA activity up inactive.
`O=C(CN1CCN(C(=O)c2c(F)cccc2F)CC1)Nc1ccccc1F` gave GBA activity up inactive.
`CCOc1cccc2cc(-c3nnc(-c4ccccc4)o3)c(=O)oc12` gave GBA activity up inactive.
COc1ccc(-c2nc(N)nc(C)c2Oc2ccccc2Br)c(O)c1 was read as GBA activity up inactive.
Screening CCCCn1c(-c2ccccc2)nc2c(=O)n(C)c(=O)[nH]c21 returned GBA activity up inactive.
N#CCc1ccc(NC(=O)Nc2cccc(Cl)c2)cc1 was read as GBA activity up 70.1.
Cc1cccc2cc(CN(Cc3ccccc3)C(=O)N(C)C)c(=O)[nH]c12 was read as GBA activity up inactive.
`COc1ccccc1NC(=O)c1cc(Sc2nncn2C)nc2ccccc12` gave GBA activity up inactive.
`CN(C)CCNC(=O)c1cc2cc(Br)ccc2oc1=O` gave GBA activity up inactive.
Screening Cc1nonc1NC(=O)OC1CCCCC1 returned GBA activity up inactive.
For COc1cc2c(C(=O)NCCCN3CCN(c4cccc(Cl)c4)CC3)cn(C)c(=O)c2cc1OC the results were GBA activity up 84.7.
For CCOC(=O)CN1C(=O)C2(OCCCO2)c2ccccc21 the results were GBA activity up inactive.
Cc1c(NC(=O)CCc2ccc(S(=O)(=O)N3CCOCC3)cc2)c(=O)n(-c2ccccc2)n1C was read as GBA activity up inactive.
For COc1ccc(NCc2nnc(SCC#N)n2-c2ccccc2OC)cc1 the results were GBA activity up inactive.
`COc1cc(NC(=O)c2ccc3c(=O)n(Cc4ccco4)c(=S)[nH]c3c2)cc(OC)c1OC` gave GBA activity up inactive.
O=C(CCCn1c(=S)[nH]c2cc3c(cc2c1=O)OCO3)N1CCN(c2ccc(F)cc2)CC1 was read as GBA activity up inactive.
`O=S(=O)(NCc1csc(-c2cccnc2)n1)c1ccc2c(c1)OCCO2` gave GBA activity up 109.
`O=C(CCCC(=O)N1CCCc2ccccc21)N1CCCc2ccccc21` gave GBA activity up inactive.
`CN(CC(=O)Nc1ccc(F)c(F)c1)S(=O)(=O)c1cccc2nsnc12` gave GBA activity up 120.9.
For O=C(Nc1nnc(CC(=O)N2CCCC2)s1)c1cnccn1 the results were GBA activity up inactive.
`CC1CCN(S(=O)(=O)c2ccc(S(=O)(=O)N3CCN4CCCC4C3)cc2)CC1` (centres undefined) gave GBA activity up inactive.
COC(=O)Cn1cnc2c(C#N)c3n(c2c1=O)CCCCC3 was read as GBA activity up inactive.
For O=C(NCCCN1CCCC1=O)c1ccc2c(=O)n(Cc3ccco3)c(=S)[nH]c2c1 the results were GBA activity up 115.
For COc1ccc(OC)c(-c2nnc(-c3ccc(C)o3)o2)c1 the results were GBA activity up inactive.
Screening CCOc1ccccc1-n1c(SCC(=O)N(CC)CC)nnc1-c1ccccn1 returned GBA activity up inactive.
`CCOc1ccc(OCCSc2nnnn2C2CCCCC2)cc1` gave GBA activity up inactive.

Screening data (PubChem)
